Source: PubChem (National Center for Advancing Translational Sciences (NCATS))
Shown is part of a subset that was picked to be rich in hits.
Pf Dd2 growth – qHTS Primary assay for Inhibitors of Plasmodium falciparum Dd2 growth in vitro. AID 1347417, 2020. P. falciparum Dd2 growth, SYBR Green, 72 h. actives 4.3% (n = 120,000). Potency, µM (doses to about 28.9 µM), most hits filed as inhibitors; active means well fitted inhibition curve with a large enough effect; further: nearly all actives have a fitted effect of over 65% in size
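Infected erythrocytes (Dd2, 0.3% parasitemia, 2.5% hematocrit final) are added to compound in RPMI-1640/Albumax II medium, grown 72 h at 37C in low oxygen, then lysed with saponin/Triton-X containing SYBR Green and read by fluorescence.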
Of the large screens only hits and unclear results are named; the others gave an inactive call.

COc1ccc(-c2cc(N3CCN(C(=O)c4cccc(C)c4)CC3)n[nH]2)cc1	none
COc1ccc(-c2cn3c(n2)sc2cc(C(=O)NCc4ccccc4)ccc23)cc1	none
Cc1ccc(Cl)cc1-n1ncc2c(N3CCCCCC3)ncnc21	none
Cc1noc2c(NCCc3ccccn3)cc(-c3ccc(Cl)cc3)nc12	none
COc1ccc(CN2CCC3(CC2)CC(O)CCO3)cc1 (configuration not stated)	none
O=C1CC(c2ccccc2)N(C(=O)CNC(=O)NC2CCCCC2)CCCCCCN1 (configuration not stated)	none
c1ccc(-c2nnc3ccc(Nc4ccc(N5CCOCC5)cc4)nn23)nc1	none
CN(C)c1ccc(CN2CCC(c3nc4ncccc4[nH]3)C2)cc1 (configuration not stated)	none
O=C(C[C@@H]1CCNC[C@@H]1Cc1cc(-c2ccc(F)cc2)on1)NCc1ccc(F)cc1	none
OCCC1CN(c2nc(-c3ccccc3)nc3c2CCC3)CCN1C1CCCC1 (configuration not stated)	Pf Dd2 growth 10µM
CN1CCC(NC(=O)c2n[nH]c3c2CN(C(=O)c2cc(F)cc(F)c2)CC3)CC1	none
CCOC(=O)c1ccccc1NC(=O)Cn1c(=O)n(-c2ccc(CC)cc2)c(=O)c2c(C)c(C(=O)N(C)C)sc21	none
CCCc1ncncc1C(=O)N1C[C@@H](C)[C@](O)(C2CC2)C1	none
CCOc1ccccc1C(=O)N1CCC2(CC1)N=C(c1cccc(Br)c1)NO2	none
NC1CCN(C(=O)C2CCN(c3nc(-c4ccccc4)nc4c3CCC4)CC2)C1 (configuration not stated)	none
O=C(Nc1ccc2c(c1)OCCO2)C1CCN(C(=O)N2CC3CC(C2)[C@H]2CCCC(=O)N2C3)CC1 (some centres not stated)	none
O=C(Nc1cccc(C(F)(F)F)c1)O[C@@H]1CO[C@H]2[C@@H]1OC[C@@H]2NC(=S)Nc1ccc(Cl)cc1	none
Cc1cncc(C(=O)N2CCOc3c(O)cc(-c4nc5ccccc5s4)cc3C2)c1	Pf Dd2 growth 7.94µM
CC(C)(C)c1cc(C[C@@H]2CC[C@H](O)[C@@H](CNC(=O)C3CC3)O2)no1	none
Cc1nn(CC(=O)N2CCCCCC2)c(=O)c2nc(C(C)C)sc12	none
O=C(Cn1ccn2nc(-c3ccc(F)cc3)c(CO)c2c1=O)Nc1cccc(F)c1	none
CCn1cc(-c2ccc(Cl)cc2)cc1C(=O)NCCN1CCOCC1	none
Cc1ccc(C#N)c(-c2cc(NCc3cccnc3)nc3[nH]ccc23)n1	none
CSc1cccc(NC(=O)COc2cccc(-c3nnc4n3CCCC4)c2)c1	Pf Dd2 growth 11µM
Cc1ncc2c(n1)C[C@@H]1CC[C@H]2N1C(=O)NCc1ccccc1	none
COc1cc(OC)cc(C(=O)N2CCN(c3cc(-c4ccc(Cl)cc4)[nH]n3)CC2)c1	none
COc1ccccc1C(=O)N[C@H]1[C@H](O)[C@H](O)C[C@@H]1c1ccc(C(F)(F)F)cc1	none
CC(C)(C)OC(=O)N1CCC(c2c(C(=O)NCc3ccco3)cnn2-c2ccccc2)CC1	Pf Dd2 growth 10µM
Cc1ccc(Cn2c(C3CCN(C(=O)c4cccc(C)c4)CC3)n[nH]c2=O)cc1	none
COc1ccc(CCC(=O)N2[C@@H]3CC[C@H]2CC(NC(=O)c2ccncc2)C3)cc1 (some centres not stated)	none
Cc1nnc(SCC(=O)Nc2ccc(N(C)C)cc2)[nH]c1=O	Pf Dd2 growth 11µM
CN1CCN(c2ccc3ncc(Nc4ccc5c(c4)OCCO5)n3n2)CC1	Pf Dd2 growth 7.9µM
COc1ccccc1CNC(=O)c1ccc(CN2C(=O)NC3(CCOCC3)C2=O)cc1	none
COc1ccc(-c2nccc3c(=O)cc(N4CCOCC4)oc23)cc1OC	none
COc1ccc(NC(=O)c2c(NCc3cccs3)sc3c2CCCC3)cc1	Pf Dd2 growth 7.94µM
CCN(CC)[C@H]1[C@@H]2OC[C@@H](O2)[C@@H](NCc2ccc(N(C)C)cc2)[C@@H]1O	none
CC1=C(C(=O)Nc2ccccc2)C(c2ccc(F)cc2)n2nc(SCc3cc(C)ccc3C)nc2N1 (configuration not stated)	none
Cn1nnnc1C1CCCN(C(=O)CCC2CCCC2)C1 (configuration not stated)	none
